Reference: PubChem BioAssay (NCI)
About 79,000 compounds went through this panel and 15% of them were active in at least one assay; those are over-represented in the sample as a whole. Calls of active or inactive are those of the source. Rule as the data show it: active = growth inhibition above about 70%; inactive = the rest. Where a SMILES comes first, the peptide text is derived from it.

Experiments:
[1] = NCI Yeast Anticancer Drug Screen. Data for the rad50 strain (AID 155);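 also: 0% = growth of vehicle-only cultures of the same strain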; conditions: S. cerevisiae rad50 strain growth inhibition; at 50.0 µM; active compounds read high
In short: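 A DNA repair-deficient yeast mutant serves as the test organism; compound-induced growth inhibition is calculated against vehicle-treated cells.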

[2] = NCI Yeast Anticancer Drug Screen. Data for the mec2-1 strain (AID 157); conditions: S. cerevisiae mec2-1 strain, at 50.0 µM, active compounds read high
In short: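 Growth inhibition is read against vehicle-treated controls after compound exposure of the mec2-1 yeast strain, which is defective in DNA damage repair or cell cycle control.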

[3] = NCI Yeast Anticancer Drug Screen. Data for the sgs1 mgt1 strain (AID 161);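 also: 0% = growth of cultures given vehicle only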; conditions: S. cerevisiae sgs1 mgt1 strain, at 50.0 µM, active compounds read high
In short: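 Compounds are added to genetically altered yeast, and growth is compared with cultures given vehicle alone to give percent inhibition.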

[4] = NCI Yeast Anticancer Drug Screen. Data for the cln2 rad14 strain (AID 165);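 also: 0% = growth equal to vehicle treated cultures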; conditions: S. cerevisiae cln2 rad14 strain, at 50.0 µM, active compounds read high
In short: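 Growth inhibition, relative to vehicle-treated controls, is the read-out. The test organism is a yeast strain with defined genetic alterations, cln2 rad14.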

[5] = NCI Yeast Anticancer Drug Screen. Data for the bub3 strain (AID 167); conditions: S. cerevisiae bub3 mutant strain, at 50.0 µM, active compounds read high
In short: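 Inhibition values come from growth of compound-treated mutant yeast normalised to vehicle-treated controls.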

[6] = NCI Yeast Anticancer Drug Screen. Data for the mlh1 rad18 strain (AID 175); conditions: S. cerevisiae mlh1 rad18 strain growth inhibition; at 50.0 µM; active compounds read high
In short: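 Cells of a genetically altered yeast strain, deficient in DNA damage repair, were treated with compound. Their growth was then compared with that of vehicle-treated cultures to give inhibition.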

Measured: growth inhibition

COc1cc(NCCCCCN2C(=O)c3ccccc3C2=O)c2ncccc2c1
inactive: [1] 13.9% | [2] 13.2% | [3] 17.4% | [4] 11% | [5] 10.7% | [6] 0.1%

C=C1CC[N+]2(CCCC)CCCC12 (stereo unspecified)
inactive: [1] 4.85% | [2] 29.2% | [3] 16.2% | [4] -4.1% | [5] 41.6% | [6] 1%

O=C(OCc1ccccc1)N(Cc1ccccc1)S(=O)(=O)c1ccccc1
inactive: [1] 26.1% | [2] 34.8% | [3] 14.9% | [4] 5.5% | [5] 13.6% | [6] 0.4%

COC(=O)C1(COC(C)=O)CC1
inactive: [1] -6.8% | [2] 1.55% | [3] 6% | [4] -15.6% | [5] -2.75% | [6] -3.2%

O=C1C(=O)c2ccc3c(c2-c2cc4c(cc21)OCO4)OCO3
inactive: [1] -5.55% | [2] -17.1% | [3] -14.9% | [4] -5.55% | [5] -27.5% | [6] 18%

O=C(O)C(O)C(O)C(O)C(O)C(=O)O.[Cu+2] (stereo unspecified)
inactive: [1] 1.2% | [2] -6.15% | [3] 2.25% | [4] 0% | [5] -4.4% | [6] 15.2%

CC12CCCCC1=C(F)C(F)(F)S2 (stereo unspecified)
inactive: [1] 0.15% | [2] -17.4% | [3] 7.45% | [4] 24.6% | [5] -2.45% | [6] 17.7%

COc1cc2c(cc1OC)C1CC(O)(c3nccc4cc(OC)c(OC)cc34)CCN1CC2 (stereo unspecified)
inactive: [1] 21.1% | [2] -1.8% | [3] -3.9% | [4] 10.7% | [5] -1.3% | [6] -14.1%

COC(=O)c1[nH]c(=O)c(C#N)c(C(=O)OC)c1C(=O)c1cccnc1
inactive: [1] 2.95% | [2] -3.55% | [3] -5.2% | [4] 18.7% | [5] -17.4% | [6] 25.6%

CSCCC(N)C(=O)NC(CCSC)C(=O)O (stereo not drawn) (H-Met-Met-OH; configuration not given here)
inactive: [1] -12% | [2] -21.4% | [3] 2.4% | [4] -25.1% | [5] -8.95% | [6] -5.7%

Nc1ncnc(N2CCOCC2)n1
inactive: [1] -28.8% | [2] -41.3% | [3] -8.15% | [4] 0.95% | [5] -14.9% | [6] -8.3%

CC(N)CCCO (stereo unspecified)
inactive: [1] -5.15% | [2] -5.5% | [3] 0.75% | [4] 10.3% | [5] -2.05% | [6] -2.05%

CCOC(=O)CCCN(c1ccc(OC)c(OC)c1)S(=O)(=O)c1ccc(C)cc1
inactive: [1] 32.1% | [2] 12.7% | [3] 43% | [4] 18.8% | [5] 16.4% | [6] 34.2%

COc1cc2c3c(c1)[nH]c(=S)n3C(=O)CS2
inactive: [1] -18.9% | [2] -30.1% | [3] -57.4% | [4] -16.7% | [5] -18.7% | [6] -40.9%

CCOc1ccc(NC(=O)C(C)O)cc1 (stereo unspecified)
inactive: [1] -29.9% | [2] -14.4% | [3] -20.2% | [4] 6.1% | [5] -3.65% | [6] -14.3%

CCN1CSC(=S)N(Cc2ccccc2)C1
inactive: [1] 16.9% | [2] 6.3% | [3] 50.3% | [4] 4.55% | [5] 28.2% | [6] 32.6%

CC[N+](C)(CC)CCl
inactive: [1] -49.2% | [2] -17.9% | [3] -20.8% | [4] -45.4% | [5] 7.6% | [6] -1.65%

CC(=O)c1ccccc1NCC(=O)Nn1cnc2ccc(S(=O)(=O)Nc3ccccc3C(C)=O)cc2c1=O
inactive: [1] 7.25% | [2] -21.3% | [3] 12.9% | [4] 18.6% | [5] 11.5% | [6] 7.6%

CN(C/C=C/CN(C)C(=S)Nc1ccccc1)C(=S)Nc1ccccc1
inactive: [1] -19.1% | [2] 13.1% | [3] -20.5% | [4] -2.65% | [5] 2.85% | [6] 5.65%

COc1ccc(-c2c(C(C)=O)c(C)n(C3OC(CO)C(O)C(O)C3O)c(=S)c2C#N)cc1 (stereo unspecified)
inactive: [1] 15.9% | [2] 34.2% | [3] 31.8% | [4] 34% | [5] 26.2% | [6] 49%

CC(=O)NCC(N)=S
inactive: [1] 5.85% | [2] -24.1% | [3] 0.65% | [4] -1.55% | [5] 5.3% | [6] 4%

C/C=C/C=N/N(C(=O)c1cc([N+](=O)[O-])cc([N+](=O)[O-])c1)C1=NC(c2ccccc2)C(c2ccccc2)=NN1 (stereo unspecified)
inactive: [1] 41.9% | [2] 24.4% | [3] 13% | [4] 41.1% | [5] 15.3% | [6] 26.3%

C=Cc1ccc(OC2OC(CO)C(OC3OC(CO)C(O)C(O)C3O)C(O)C2O)cc1 (stereo unspecified)
inactive: [1] 14.7% | [2] -18.9% | [3] -1.1% | [4] -58.9% | [5] -0.35% | [6] -2.8%

N#C/C(=C\c1ccc(Cl)cc1)C(=O)c1ccccc1
inactive: [1] 9.4% | [2] 12.8% | [3] 29.8% | [4] 20.9% | [5] 6.95% | [6] 22.7%

CC(C)OC(=O)CC1CCCCC1
inactive: [1] -4% | [2] -4.4% | [3] -14.1% | [4] 2.95% | [5] 3.9% | [6] 3.15%

O/N=C/c1ccc(Cc2ccccc2)o1
inactive: [1] 15.7% | [2] 19.6% | [3] 11.2% | [4] -18.8% | [5] -11.3% | [6] 25.9%

COC(=O)C1CCC(=O)N1C(c1ccc(OC)cc1)c1ccc2c(c1)OCO2 (stereo unspecified)
inactive: [1] -0.1% | [2] 20.9% | [3] 11.1% | [4] 11.7% | [5] 31.5% | [6] 34%

CCOC(=O)C(=CNc1ccc2c(c1)OCO2)C(=O)OCC
inactive: [1] 4.95% | [2] -11.2% | [3] 28.2% | [4] 4.65% | [5] 49.4% | [6] 14.8%

CC(C)/C(Cl)=N/OC(=O)Nc1ccc(Cl)c(Cl)c1
active: [1] 85.5% | [2] 90.8% | [3] 92.3% | [4] 84.8% | [5] 88.9% | [6] 82.8%

CCNC(=O)OC(C)C(O)c1ccccc1 (stereo unspecified)
inactive: [1] 0.05% | [2] 11.6% | [3] 33.2% | [4] 6.8% | [5] -19.6% | [6] 29.2%

COc1ccc(C2C(N)=NCC2c2ccccn2)cc1 (stereo unspecified)
inactive: [1] -21.9% | [2] -17.6% | [3] -12.4% | [4] 16.1% | [5] -9.55% | [6] -12.3%

CC(=O)COc1ccccc1-c1ccccc1
inactive: [1] 5.4% | [2] 8.55% | [3] 4.9% | [4] -34.8% | [5] 8.6% | [6] -14.7%

CCOC(=O)C1=C(Nc2ccc(Cl)c(Cl)c2)OC/C1=N\NC(=O)Cc1ccccc1
inactive: [1] -49.8% | [2] -22% | [3] -4.05% | [4] -12% | [5] -11.7% | [6] -35.4%

NC(=O)N1N=C2c3ccccc3SC[C@H]2[C@@H]1c1ccccc1
inactive: [1] 29.5% | [2] -23.2% | [3] -26.8% | [4] 2.55% | [5] -20.9% | [6] 21.6%

CNNC1=NS(=O)(=O)c2cc(C(=O)OC)c(Cl)cc2S1
inactive: [1] 8.75% | [2] -2.25% | [3] -9.9% | [4] 0.5% | [5] -6% | [6] 8.25%

O=C(Nc1c(Cl)c(Cl)c2c(c1Cl)Cc1cc(Cl)ccc1-2)C(Cl)Cl
inactive: [1] 36.9% | [2] 10.7% | [3] 1.5% | [4] 26.1% | [5] 3.85% | [6] 25.4%

CCCCC1(CO)NC(=O)NC1=O (stereo unspecified)
inactive: [1] -4.5% | [2] -13.9% | [3] -8.7% | [4] 8.95% | [5] 2.75% | [6] -1.4%

O=C1CSC(c2ccc(Cl)c(Cl)c2)N1c1nncs1 (stereo unspecified)
inactive: [1] -18.7% | [2] 11.8% | [3] 17.1% | [4] 10.4% | [5] 14.7% | [6] 23.4%

Cc1cc(C)c2c(c1)C(=O)c1ccccc1C2=O
inactive: [1] 42.6% | [2] 47.1% | [3] 47.4% | [4] 38% | [5] 30.9% | [6] 58.8%

COc1ccc(C(CC(=O)O)c2ccccc2)cc1 (stereo unspecified)
inactive: [1] -31.4% | [2] -42.6% | [3] -2.55% | [4] -14.4% | [5] -29.8% | [6] -28.6%

CCOC(=O)CC(c1ccccc1)C(C#N)(c1ccccc1)N(C)C (stereo unspecified)
inactive: [1] 27.9% | [2] 19.5% | [3] 40.8% | [4] 18% | [5] 30.4% | [6] 33.5%
